High-throughput results from PubChem.
In the library only some 0.95% were active in any assay of this set; here they are far more common.
TbPYK inhibitor: inhibitors of Trypanosoma brucei pyruvate kinase | TbPYK enzyme, Kinase-Glo Plus ATP luminescence, 45 min | Potency, µM (series often up to 76.8 µM), usual class: inhibitors | 410,000 compounds, 0.12% hits | AID 624173; also: nearly all actives have a fitted effect of over 50% in size
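Assay buffer: 50 mM TEA pH 7.2, 100 mM KCl, 10 mM MgCl2, 0.05% BSA, 0.01% Tween-20. Pyruvate kinase from T. brucei plus substrate met compound, then ADP (130 uM final). Luminescence was read post 45 min RT.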
RE007 growth inh: less growth of the S. pombe RE007 Vpr strain. AID 651644. Potency, µM (series often up to 92.2 µM), usual class: inhibitors. 360,000 compounds, 0.21% hits. S. pombe RE007 Vpr strain, BacTiter-Glo ATP luminescence, 24 h; active = well fitted falling curve with a large enough effect; inconclusive = small, poorly fitted or top-dose-only effect; inactive = no such curve, though single readings can be large or run the other way; also: nearly all actives have a fitted effect of over 50% in size
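Fission yeast RE007 carrying one integrated HIV-1 vpr copy, seeded at OD 0.01 in PMG+AL medium with 23 nL pinned compound. Grown 24 h at 30 degrees; viability read by BacTiter-Glo luminescence after 5 min.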
LmPK inh: inhibitors of Leishmania mexicana pyruvate kinase | purified LmPK, Kinase-Glo ATP luminescence, 1 h | Potency, µM (top dose mostly 57.5 µM), actives largely listed as inhibitors | 290,000 compounds, 0.37% hits | AID 1721
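Pyruvate kinase activity monitored as ATP production (luciferase luminescence). Conditions: 0.1 nM enzyme, 0.5 mM PEP, 0.1 mM ADP, 1 h, RT; normalized against uninhibited and no-enzyme wells.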
FBPA Giardia inh: Giardia lamblia aldolase inhibition | A8B2U2 | purified Giardia FBPA | Potency, µM (top dose mostly 59.6 µM), hits mostly inhibitors | 290,000 compounds, 0.71% hits | AID 2451; also: nearly all actives have a fitted effect of over 55% in size
Target sequence (A8B2U2 whole entry, looked up): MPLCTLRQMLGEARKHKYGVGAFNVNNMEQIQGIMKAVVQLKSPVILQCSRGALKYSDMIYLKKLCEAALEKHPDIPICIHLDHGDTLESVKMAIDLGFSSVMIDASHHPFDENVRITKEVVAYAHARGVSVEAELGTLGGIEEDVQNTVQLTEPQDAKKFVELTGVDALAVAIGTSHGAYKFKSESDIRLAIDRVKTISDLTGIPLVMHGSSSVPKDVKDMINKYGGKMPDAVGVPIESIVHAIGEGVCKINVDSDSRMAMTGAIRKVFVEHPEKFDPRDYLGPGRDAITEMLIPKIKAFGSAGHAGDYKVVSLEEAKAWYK
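Giardia FBPA (40 nM reagent) was preincubated 10 min at RT with compound (up to 57.5 uM final), then substrate plus GAPDH/TPI/NAD/arsenate coupling system with diaphorase/resazurin was added; resorufin fluorescence (525/598 nm) was read after 20 min.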
Large screens that a line does not name were inactive; ! = repeats disagree. Unless noted, calls follow the shape of the dose curve; as a rule, active = well fitted curve in the direction sought with a large enough effect; inconclusive = small, poorly fitted or top-dose-only effect, or another doubt; inactive = no such curve, though single readings can be large; an effect the other way counts as inactive or inconclusive.

CCn1c(-c2cc(Cl)ccc2OC)n[nH]c1=S	TbPYK inhibitor 11µM, LmPK inh inconclusive
S=c1[nH]nc(-c2ccco2)n1/N=C/c1ccc(Cl)cc1	TbPYK inhibitor 4µM
CN[C@H](C)Cc1ccccc1	none (no result: RE007 growth inh, LmPK inh, FBPA Giardia inh)
Cc1cccc(C(=O)Nc2cccc(NC(=O)c3ccccc3)c2)c1	none
O=C(NN1CCCC1)NS(=O)(=O)c1ccc(Cl)cc1	none (no result: RE007 growth inh, LmPK inh, FBPA Giardia inh)
CCOc1ccc2[nH]c(=O)c(C(c3nnnn3Cc3ccco3)N3CCN(C)CC3)cc2c1 (stereo not given)	FBPA Giardia inh 0.89µM
Cc1ccc(COc2ccsc2-c2n[nH]c(=S)n2C)cc1	none (no result: TbPYK inhibitor)
COC(=O)c1c(-c2ccc(OC)cc2)sc2ccc(N3CCOCC3)cc12	none (no result: LmPK inh, FBPA Giardia inh)
COCCCn1c(-c2ccc(Cl)cc2)n[nH]c1=S	TbPYK inhibitor inconclusive, LmPK inh inconclusive
CCOC(=O)C1CCCN(C2CC(=O)N(c3cccc(C(F)(F)F)c3)C2=O)C1 (stereo not given)	RE007 growth inh 8.9µM
Cc1cccc(NC2=C(NC(=O)c3ccccc3)C(=O)c3ccccc3C2=O)c1	TbPYK inhibitor 16µM, LmPK inh 3.5µM, FBPA Giardia inh inconclusive
O=C(Nc1ccccc1)c1ccc(CSc2ncccn2)cc1	none
C(C#CCCCCCCCCC[n+]1ccccc1)#CCCCCCCCCC[n+]1ccccc1	RE007 growth inh 7.9µM
O=C(N/N=C/c1ccccn1)c1sc2ccccc2c1Cl	RE007 growth inh inconclusive, FBPA Giardia inh 5µM
CN(C)c1ccc(C(=S)N2CCN(c3ccc([N+](=O)[O-])cc3)CC2)cc1	TbPYK inhibitor inconclusive, FBPA Giardia inh 7.9µM
Cc1ccsc1C=C1C(=O)c2ccccc2C1=O	RE007 growth inh inconclusive, LmPK inh 14µM
CCOC(=O)C1=C(N)OC2=C(C(=O)CCC2)C1c1cccs1 (stereo not given)	FBPA Giardia inh 13µM
COc1ccc(C2CC(c3ccccc3)Oc3cc4c(cc32)OCO4)cc1 (stereo not given)	FBPA Giardia inh 16µM! (no result: TbPYK inhibitor, RE007 growth inh, LmPK inh)
O=c1ncn2nc(Sc3ccc(F)cc3F)ccc2c1-c1c(Cl)cccc1Cl	none (no result: RE007 growth inh, LmPK inh, FBPA Giardia inh)
CCCN1CCc2cccc3c2C1Cc1ccc(O)c(O)c1-3 (stereo not given)	FBPA Giardia inh 13µM (no result: TbPYK inhibitor, RE007 growth inh, LmPK inh)
CCOCCCn1c(-c2ccc(Cl)cc2)n[nH]c1=S	TbPYK inhibitor 8.9µM, LmPK inh inconclusive
C=CC[N+]1([C@H]2C[C@H]3[C@@H]4CC[C@H]5C[C@H](OC(C)=O)[C@@H](N6CCCCC6)C[C@]5(C)[C@H]4CC[C@]3(C)[C@H]2OC(=O)CC)CCCCC1	none (no result: RE007 growth inh, LmPK inh, FBPA Giardia inh)
Cc1ccccc1-n1c(-c2csc3ccccc23)n[nH]c1=S	TbPYK inhibitor inconclusive, LmPK inh 14µM
Cc1cccc(-n2c(-c3csc(C)c3C)n[nH]c2=S)c1	TbPYK inhibitor inconclusive, LmPK inh 11µM (no result: RE007 growth inh)
Cc1ccc(-n2c(CNc3cccc(Cl)c3)n[nH]c2=S)cc1	TbPYK inhibitor inconclusive
N#Cc1cccc(-c2nccc(-n3ccnc3)n2)c1	none (no result: TbPYK inhibitor, RE007 growth inh, LmPK inh)
CC1CCC(C(C)C)C(P(=O)(c2ccccc2)c2ccccc2)C1 (stereo not given)	none (no result: TbPYK inhibitor, RE007 growth inh, LmPK inh)
COC[C@@H](c1ccc(C(F)(F)F)cc1)N1CCN(C2(C)CCN(C(=O)c3c(C)ncnc3C)CC2)C[C@@H]1C	none (no result: RE007 growth inh, LmPK inh, FBPA Giardia inh)
C=CCn1c(CCSCc2ccc(OC)c(C)c2)n[nH]c1=S	TbPYK inhibitor 7.9µM
S=c1[nH]nc(-c2ccco2)n1/N=C/c1ccccc1Cl	TbPYK inhibitor inconclusive
CCCOc1ccc(C2C(C(=O)/C=C/c3ccco3)=C(O)C(=O)N2CCN2CCOCC2)cc1OC (stereo not given)	FBPA Giardia inh 7.9µM
S=c1[nH]nc(-c2ccc(Cl)cc2)n1Cc1ccccc1	TbPYK inhibitor inconclusive, LmPK inh 13µM
Cc1ccsc1/C=C1/C(=O)NN(c2ccccc2)C1=O	LmPK inh inconclusive, FBPA Giardia inh inconclusive
CCOC(=O)C1=C(C)N=C2c3ccccc3C(=O)C2C1c1ccc(Cl)cc1 (stereo not given)	none
CCc1ccc(C2CC(c3ccco3)=NN2S(C)(=O)=O)cc1 (stereo not given)	LmPK inh 13µM
c1ccc(Cn2c(SCc3nc4ccccc4s3)nnc2-c2ccco2)cc1	TbPYK inhibitor 28µM
Cc1ccccc1CN1c2ccccc2-c2nc(SCC(=O)NCCc3ccccc3)ncc2S1(=O)=O	none (no result: RE007 growth inh, LmPK inh, FBPA Giardia inh)
Cc1cc(C)cc(NC(=O)C2CCCN(C(=O)c3cnn(-c4ccccc4)c3-n3cccc3)C2)c1 (stereo not given)	none (no result: RE007 growth inh, LmPK inh, FBPA Giardia inh)
